Source: PubChem
Shown are actives, neighbours in structure and some others; about 3% of the full set was active somewhere.
BioA inh: M. tuberculosis BioA enzyme inhibitors, primary screen, biochemical, plate reader, single point, HTS; 7,8-diaminopelargonic acid synthase BioA (Mycobacterium tuberculosis); purified M. tuberculosis BioA enzyme; inhibition, % at 9.99 µM; 360,000 tested, 0.096% active; AID 602481, 2012; in the data active = inhibition above about 40%
Mtb FBA inh: Mtb FBA enzyme inhibitors, primary screen, biochemical, fluorescence, strain H37Rv. Fructose-bisphosphate aldolase (Mycobacterium tuberculosis (strain ATCC 25618 / H37Rv)), …. purified M. tuberculosis FBA, fluorescence read-out. inhibition, % at 1 µM. 360,000 tested, 2.3% active. AID 588726, 2011
GDH-TPI counter-1: GDH-TPI coupling enzyme inhibitors, primary screen, artefact control for M. tuberculosis FBA inhibitor project, biochemical, absorbance, full deck | GDH-TPI coupled enzyme counterscreen, NADH absorbance | inhibition, % at 4.8 µM | 360,000 tested, 1.2% active | AID 588335, 2011; in the data active = inhibition above about 30%
Rv3671c inh: Rv3671c serine protease inhibitors, primary screen, biochemical, fluorescence polarization, M. tuberculosis H37Rv; 320,000 tested, 0.048% active; AID 2606, 2010; inhibition, % at 5.96 µM; in the data active = inhibition above about 38%;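 note: extracellular domain of Rv3671c used as enzyme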
Target sequence (P9WHR9 whole entry, looked up, the tested form may be a part): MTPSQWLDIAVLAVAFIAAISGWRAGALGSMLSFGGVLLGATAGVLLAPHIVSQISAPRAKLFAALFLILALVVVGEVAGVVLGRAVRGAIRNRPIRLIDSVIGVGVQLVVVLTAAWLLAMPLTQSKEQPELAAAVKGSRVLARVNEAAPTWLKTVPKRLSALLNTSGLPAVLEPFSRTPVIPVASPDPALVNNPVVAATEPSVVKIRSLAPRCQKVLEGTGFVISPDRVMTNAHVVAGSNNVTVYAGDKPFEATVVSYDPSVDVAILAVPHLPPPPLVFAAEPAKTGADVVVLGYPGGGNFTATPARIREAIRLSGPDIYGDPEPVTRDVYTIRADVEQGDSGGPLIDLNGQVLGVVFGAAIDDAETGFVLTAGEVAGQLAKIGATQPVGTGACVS
FadD28 binding: inhibitors of FadD28 bisubstrate probe binding, primary screen, biochemical, fluorescence polarization, single point; inhibition, % at 12.5 µM; 360,000 tested, 0.22% active; Mycobacterium tuberculosis FadD28 fatty-acid-AMP ligase; in the data active = inhibition above about 8.5%, passing the limit was not always enough
Mtb FBA inh conf: M. tuberculosis aldolase blockers, biochemical, fluorescence, strain H37Rv, confirmation; shares compounds with Mtb FBA inh; purified M. tuberculosis FBA, fluorescence read-out; inhibition, % at 1 µM; 5,600 tested, 78% active; AID 651616, 2012
GDH-TPI counter-2: GDH-TPI coupling enzyme inhibitors, artefact control for M. tuberculosis FBA inhibitor project, biochemical, fluorescence, high throughput; shares compounds with Mtb FBA inh; GDH-TPI coupled enzyme counterscreen; inhibition, % at 1 µM; 5,600 tested, 81% active; in the data active = inhibition above about 10%
GDH-TPI dose: GDH-TPI coupling enzyme inhibitors, dose response, artefact control for M. tuberculosis FBA inhibitor project, biochemical, fluorescence, IC50; shares compounds with Mtb FBA inh; GDH-TPI coupled enzyme assay, artifact counterscreen; IC50, µM; 170 tested, 79% active; AID 652145, 2013; call rule not given here
Hits are given with their value. Cut-off read from the data, not from the text of the source, unless noted: active = inhibition above about 27%; inactive = the rest.

O/N=C/c1ccc2cccc(OCc3ccccc3)c2n1 was read as BioA inh inactive, Mtb FBA inh inactive, GDH-TPI counter-1 inactive, Rv3671c inh inactive and FadD28 binding inactive.
`COCc1cn(CC[C@@H]2CC[C@@H](NC(=O)c3ccccc3)[C@H](CO)O2)nn1` gave BioA inh inactive.
For CN(C)C(=O)c1ccc(-c2ccc3c(c2)[C@H]2[C@H](CCN2C(=O)c2cnccn2)[C@@H](CO)N3)cc1 the results were BioA inh inactive.
For COc1ccc(C(=O)Nc2ccc3c(c2)OC[C@H](C)NC[C@@H](C)[C@@H](OC)CN(C)C3=O)cc1 the results were BioA inh inactive.
For CC1(C(=O)Nc2ccccc2)Cc2c(-c3ccc4c(c3)OCO4)ccnc2O1 (stereo unspecified) the results were BioA inh inactive, Mtb FBA inh 48, GDH-TPI counter-1 inactive, FadD28 binding inactive, Mtb FBA inh conf inactive, GDH-TPI counter-2 inactive and GDH-TPI dose 4.5.
For COCc1nc(-c2ccc(-c3ccccc3)nc2OC)no1 the results were BioA inh inactive, Mtb FBA inh inactive, GDH-TPI counter-1 inactive, Rv3671c inh inactive and FadD28 binding inactive.
COc1ccc(S(=O)(=O)N(C)C[C@@H]2OCCCC[C@H](C)Oc3ccc(NC(=O)CCC(F)(F)F)cc3C(=O)N([C@@H](C)CO)C[C@@H]2C)cc1 was read as BioA inh inactive.
Screening Nc1ccc2nc(-c3ccc(Cl)cc3)[nH]c2c1 returned BioA inh inactive, Mtb FBA inh 87, GDH-TPI counter-1 inactive, Rv3671c inh inactive, FadD28 binding inactive, Mtb FBA inh conf 168 and GDH-TPI counter-2 127.
Screening COc1ccc(NC(=O)N(C)C[C@@H]2Oc3c(NC(=O)c4cc(C)nn4C)cccc3C(=O)N([C@@H](C)CO)C[C@H]2C)cc1 returned BioA inh inactive.
Screening Cc1ccc(S(=O)(=O)/C(C#N)=C/c2c(N3CC(C)OC(C)C3)nc3ccccn3c2=O)cc1 (stereo unspecified) returned BioA inh inactive, Mtb FBA inh inactive, GDH-TPI counter-1 inactive, Rv3671c inh inactive and FadD28 binding inactive.
COc1ccc2nc(/C=N/NC(=O)[C@H](CCSC)NC(=O)OC(C)(C)C)ccc2c1 was read as Mtb FBA inh 60.2, GDH-TPI counter-1 32.1, Rv3671c inh inactive, FadD28 binding inactive, Mtb FBA inh conf 53.1 and GDH-TPI counter-2 56.0.
For CCCCC(=O)Nc1cc2nn(-c3ccc(OC)cc3)nc2cc1C the results were BioA inh inactive, Mtb FBA inh 27.4, GDH-TPI counter-1 inactive, Rv3671c inh inactive, FadD28 binding inactive, Mtb FBA inh conf 150.7 and GDH-TPI counter-2 121.2.
`COc1ccc(Br)cc1CNC(=O)c1ccc2c(c1)N(C)CCS2` gave BioA inh inactive, Mtb FBA inh 50, GDH-TPI counter-1 inactive, Rv3671c inh inactive, FadD28 binding inactive, Mtb FBA inh conf active and GDH-TPI counter-2 152.
For O=C(Nc1cc(F)ccc1F)N1C[C@@H]2[C@H](c3ccccc31)[C@H](CO)N2Cc1cccnc1 the results were BioA inh inactive.
Cc1nc2cc(-c3cccs3)[nH]n2c(=O)c1C was read as BioA inh inactive, Mtb FBA inh 46, GDH-TPI counter-1 inactive, Rv3671c inh inactive, FadD28 binding inactive, Mtb FBA inh conf inactive, GDH-TPI counter-2 inactive and GDH-TPI dose 5.7.
Screening Cc1nc2oc3c(NCC4CCCO4)ncnc3c2c2c1COC(C)(C)C2 (stereo unspecified) returned Mtb FBA inh 102.2, GDH-TPI counter-1 inactive, Rv3671c inh inactive, FadD28 binding inactive, Mtb FBA inh conf active and GDH-TPI counter-2 185.2.
CCc1ccc(Nc2n[n+](-c3ccccc3)c(-c3ccc(N(CC)CC)cc3)s2)cc1 was read as BioA inh inactive, Mtb FBA inh 51, GDH-TPI counter-1 inactive, Rv3671c inh inactive, FadD28 binding inactive, Mtb FBA inh conf 36 and GDH-TPI counter-2 35.
Screening CC(C)NC(=O)Nc1ccc2c(c1)C(=O)N([C@H](C)CO)C[C@@H](C)[C@@H](CN(C)C(=O)CCC(F)(F)F)OCCCC[C@@H](C)O2 returned BioA inh inactive.
For C=CCc1c(C)nc(C)nc1N/N=C/c1ccccc1 the results were BioA inh inactive, Mtb FBA inh inactive, GDH-TPI counter-1 inactive, Rv3671c inh inactive and FadD28 binding inactive.
Cc1ccc(S(=O)(=O)N2CCC(C(=O)NNC(=O)c3ccccc3O)CC2)cc1 was read as BioA inh inactive, Mtb FBA inh inactive, GDH-TPI counter-1 inactive, Rv3671c inh inactive and FadD28 binding inactive.
Cc1c(OCC(=O)NCC(O)c2ccccc2)ccc2c3c(c(=O)oc12)CCC3 (stereo unspecified) was read as BioA inh inactive, Mtb FBA inh inactive, GDH-TPI counter-1 inactive, Rv3671c inh inactive and FadD28 binding inactive.
`C=C(C)CNC(=S)N/N=C/c1ccc(N2CCOCC2)cc1` gave Mtb FBA inh 53.3, GDH-TPI counter-1 41.7, Rv3671c inh inactive, FadD28 binding inactive, Mtb FBA inh conf 52.8 and GDH-TPI counter-2 51.9.
For COc1ccc(OC)c(/C=N/NC(=O)CC(=O)NC2CCCCC2)c1 the results were BioA inh inactive, Mtb FBA inh 105, GDH-TPI counter-1 inactive, Rv3671c inh inactive, Mtb FBA inh conf 152 and GDH-TPI counter-2 122.
For Cc1c(OCC(=O)N2CCC[C@@H]2C(=O)O)ccc2c3c(c(=O)oc12)CCC3 the results were BioA inh inactive, Mtb FBA inh 36, GDH-TPI counter-1 inactive, Rv3671c inh inactive, FadD28 binding inactive, Mtb FBA inh conf 93 and GDH-TPI counter-2 88.
Cc1ccc(O)c(C=Nc2ccc3[nH]ncc3c2)c1 was read as Mtb FBA inh 42, GDH-TPI counter-1 inactive, Rv3671c inh inactive, FadD28 binding inactive, Mtb FBA inh conf 118 and GDH-TPI counter-2 83.
Screening COC(=O)C[C@@H]1CC[C@H]2[C@H](COc3ccc(NC(=O)Nc4ccccc4C)cc3C(=O)N2C)O1 returned BioA inh inactive.
`C[C@@H]1CN([C@H](C)CO)C(=O)c2cc(C#CCc3ccccc3)cnc2O[C@H]1CN(C)C(=O)C1CCOCC1` gave BioA inh inactive.
CCOCCCNC(=S)Nc1ccc2nc(N3CCOCC3)cc(C)c2c1 was read as BioA inh inactive, Mtb FBA inh 32, GDH-TPI counter-1 inactive, Rv3671c inh inactive, Mtb FBA inh conf active and GDH-TPI counter-2 active.
